Reference: PubChem BioAssay (NCATS)
Inconclusive results are not listed. A call without a number means that no potency is given here. Activity calls are given as the source filed them. Calls follow the shape of the dose curve; as a rule, active = well fitted activation curve with a large enough effect; inconclusive = small, poorly fitted or top-dose-only effect, or another doubt; inactive = no such curve, though single readings can be large or run the other way.

experiment: Cell Proliferation Assay against the TMD8 Cell Line (Caspase readout at 8 hrs) (AID 651713); details: TMD8 lymphoma cells, caspase activation luminescence; series mostly up to 46.1 µM
Source text: One class of targeted therapeutics showing early clinical success in killing of ABC DLBCL lines are small molecule inhibitors of the Bruton tyrosine kinase (BTK) 11. Thus, we chose to investigate what additional compounds, if any, would synergize with the BTK inhibitor Ibrutinib (PCI-32765).
Prior to any combination assays, using an NCATS developed oncology compound library called the Mechanism of Interrogation Plate (MIPE), two well studied ABC DLBCL lines (TMD8 and HBL1) were screened using a cell viability assay (CellTiterGlo) and a 12-point titration series for each single agent. These initial experiments offered insight into the concentration range that offered the best coverage of activity and non-activity to assure relevant data is generated. In addition to the viability signature associated with this library, we examined the apoptotic response of each agent versus the TMD8 line as judged by caspase 3/7 activation. Activity was assayed at both 8 and 16 hour time-points to gain an appreciation of which agents induced an apoptotic response in a reasonable timeframe from a therapeutic exposure perspective. MIPE was also assayed for single agent viability in a human mesenchymal stem cell (hMSC) line as a surrogate of each library members potential therapeutic index.
The combination plates were then generated by choosing 20 of the best compounds from this single agent screen and plated in the presence of the BTK inhibitor. The first analysis was carried out using 6x6 dose response blocks for each of the 20 compounds. […] In addition to the cell viability assay, the parallel caspase 3/7 activation and viability in hMSC assays were carried out in the 10x10 format.
A total of 500 log growing TMD8 cells are seeded per well in 5 uL of a RPMI with glutamine (or Glutamax), without phenol red plus 5% FBS and 1X Pen/Strep into 1536 -solid white high base tissue culture treated Greiner One Bio Plates (789173-F) using a multidrop combi dispenser and a small sterile cassette. Compounds and controls totaling 23nL per well (negative control DMSO and positive control 9.2 uM Bortezomib-final) are immediately added to the plates using a 1536 head pin tool from Kalypsys. The plates are then covered with stainless steel gasket lids from Kalypsys and incubated for either 8 hours at 37C under 95% relative humidity with 5% CO2. After the desired incubation time, the plates are removed and allowed to reach room temperature before 3 uL of the Caspase Glo reagent (Promega) is added using an Aurora Flying Reagent Dispenser Bioraptor. The plates are then spun at 1000 rpms to remove bubbles and incubated for 15 minutes at room temperature before read on a ViewLux using a luminescent filter with a 10 second exposure. The relative luciferase units are used to calculated percent activity using DMSO as 0% and Bortezomib as 100%.
Potency is read from the fitted curve at half-maximal effect.

Compound | Potency
CS(=O)c1ccc(-c2nc(-c3ccc(F)cc3)c(-c3ccncc3)[nH]2)cc1 (stereo not drawn) | inactive
O=C(N[C@@H](c1ccccc1)[C@@H]1CCCCN1)c1cccc(C(F)(F)F)c1Cl | inactive
O=C1C(Cl)=C(NCCN2CCOCC2)C(=O)c2ncccc21 | inactive
CC(C)(C)C(=O)Oc1ccc2c(c1)nc(NC(=O)c1cccc([N+](=O)[O-])c1)n2CCCO | inactive
COc1cc(Nc2ncc(F)c(Nc3ccc4c(n3)NC(=O)C(C)(C)O4)n2)cc(OC)c1OC | inactive
O=C(CCCCCCC(=O)Nc1ccccc1)NO | inactive
CC(C)[C@H](CO)Nc1nc(Nc2ccc(C(=O)O)c(Cl)c2)c2ncn(C(C)C)c2n1 | inactive
CC(C)(C)c1cc(C(=O)O)c(NC(=O)Nc2ccc3[nH]ncc3c2)s1 | inactive
CC(C)(C)COc1ccc(-n2cc(C(=O)O)cn2)cc1C#N | inactive
COc1cc2nc(-c3ccc(N4CCN(C)CC4)cc3)nc(NCCN3CCOCC3)c2cc1OC | 29.6 µM (active)
COc1cccc2c1CCCC2CCCN1CCN(C2CCCCC2)CC1 (stereo not drawn) | 29.6 µM (active)
OC[C@H]1O[C@@H](n2cnc3c2NC=NC[C@@H]3O)C[C@H]1O | inactive
Cc1ccc(F)c(NC(=O)Nc2ccc(-c3cccc4[nH]nc(N)c34)cc2)c1 | inactive
CC(C)(C(=O)NCC(F)(F)C(F)(F)F)C(=O)N[C@@H]1C(=O)Nc2ccccc2-c2ccccc21 | inactive
CC(C)C(=O)Nc1ncc(-c2cc(C(F)F)nn2-c2c(Cl)cccc2Cl)s1 | inactive
Clc1ccc(-c2nc3sccn3c2C=NOCc2ccc(Cl)c(Cl)c2)cc1 | inactive
COc1cc2ncnc(-n3nc(-c4ccccn4)nc3N)c2cc1OC | 20.9 µM (active)
N#Cc1ccc(NC(=O)Nc2ccccc2Br)c2n[nH]nc12 | inactive
O=C(O)CCC1CCC(c2cc(F)ccc2F)(S(=O)(=O)c2ccc(Cl)cc2)CC1 (stereo not drawn) | inactive
O=C(O)c1ccc(-c2cc3cccnc3c(-c3ccc4nonc4c3)n2)cc1 | inactive
O=C(Nc1cc(Cl)cc2c1[nH]c1cnccc12)c1cccnc1 | inactive
O=c1cc(N2CCOCC2)oc2c(-c3cccc4c3sc3ccccc34)cccc12 | 20.9 µM (active)
COc1cc(N2CCC(N3CCN(C)CC3)CC2)ccc1Nc1ncc(Cl)c(Nc2ccccc2S(=O)(=O)C(C)C)n1 | 23.5 µM (active)
